# Assay outcomes (PubChem)
# ELG1 genotox: inducers of genotoxicity in HEK293T ELG1-luciferase cells; AID 504466; Potency, µM (top dose mostly 46 µM), inactives show top-dose activity change, positive = activation, most hits filed as activators; 330,000 compounds, 1.3% hits; HEK293T ELG1-luciferase reporter, luminescence, 16 h; also: % of control where 0% means no effect; nearly all actives have a fitted effect of over 60% in size
#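 Genotoxic stress is detected as increased luminescence from luciferase-tagged ELG1 in HEK293T cells, measured with ONE-Glo after a 16 hr treatment at 37 °C.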
# NPC1 promoter act: NPC1 promoter activation; Huh7 NPC1 promoter luciferase reporter, 24 h; Potency, µM (highest dose often 9.22 µM), for inactives: at the top dose activation, actives largely listed as activators; 320,000 compounds, 2.4% hits; AID 485313; also: % of control where 0% means no effect; nearly all actives have a fitted effect of over 60% in size
#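 Cells: Huh7 expressing luciferase under the NPC1 promoter, 1500/well. Seeded 2 h, compound added, incubated 24 h at 37 °C. Luciferase reagent, 10 min ambient, then luminescence.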
# Rab9 prom act: activates the Rab9 promoter | Huh7 Rab9 promoter-luciferase reporter, luminescence, 24 h | Potency, µM (top dose mostly 9.22 µM), for inactives: at the highest dose activation, negative = inhibition, actives largely listed as activators | 320,000 compounds, 2.8% hits | AID 485297; also: % of control where 0% means no effect; nearly all actives have a fitted effect of over 60% in size
#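 Huh7 cells stably carrying Rab9 promoter–luciferase reporter, plated 1500 cells/well, compound added after 2 h and incubated 24 h at 37 °C; luciferase luminescence then read after 10 min with detection reagent.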
# SMN2 splice up: SMN2 splice variant enhancement. 210,000 compounds, 2.8% hits. HEK293 SMN2-luciferase splicing reporter, luminescence, 30-36 h. Potency, µM (series often up to 46.1 µM), for inactives: at the top dose activity change, positive = activation, usual class: activators; also: % of control where 0% means no effect; nearly all actives have a fitted effect of over 55% in size
#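 qHTS luciferase splicing reporter: luminescence rises when SMN2 exon 7 is included in transfected HEK293 cells. Compound exposure lasted 30-36 h at 37C, with 4.5 mM final sodium butyrate as control, followed by a ONE-Glo read.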
# FLuc counter: inhibits or activates purified firefly luciferase, miR-21 counter-screen. P08659. purified FLuc, Km substrates, luminescence inhibition. Potency, µM (series often up to 57.5 µM), for inactives: at the highest dose activity change, negative = inhibition, most hits filed as inhibitors. 360,000 compounds, 6.9% hits;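 also: plate controls were vehicle for no effect and reference inhibitor for full effect; nearly all actives have a fitted effect of over 55% in size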
# Target sequence (P08659 whole entry, looked up): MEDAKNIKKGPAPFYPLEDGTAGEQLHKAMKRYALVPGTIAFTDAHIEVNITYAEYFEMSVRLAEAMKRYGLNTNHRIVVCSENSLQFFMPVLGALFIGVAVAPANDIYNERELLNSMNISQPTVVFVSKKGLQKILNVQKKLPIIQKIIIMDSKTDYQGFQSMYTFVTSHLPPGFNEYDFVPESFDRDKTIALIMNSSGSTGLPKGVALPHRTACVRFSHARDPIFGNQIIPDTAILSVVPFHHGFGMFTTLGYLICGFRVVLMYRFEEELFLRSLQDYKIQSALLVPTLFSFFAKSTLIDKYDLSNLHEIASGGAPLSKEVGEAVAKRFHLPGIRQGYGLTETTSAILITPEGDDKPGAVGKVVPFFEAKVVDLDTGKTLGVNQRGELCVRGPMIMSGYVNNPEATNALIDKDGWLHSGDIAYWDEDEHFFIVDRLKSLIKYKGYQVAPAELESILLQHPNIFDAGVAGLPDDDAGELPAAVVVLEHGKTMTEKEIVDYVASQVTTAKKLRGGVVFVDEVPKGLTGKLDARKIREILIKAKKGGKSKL
#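 Purified P. pyralis luciferase, 10 nM final, with Km-level 10 uM D-luciferin and 10 uM ATP in 50 mM Tris acetate pH 7.5, 10 mM Mg acetate, 0.01% Tween-20, 0.05% BSA; 6-point qHTS titration about 60 µM downward; luminescence read.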
# KinaseGlo FLuc: Kinase-Glo luciferase inhibition (counter-screen) | Q27757 | Kinase-Glo luciferase, ATP luminescence, 8 min | Potency, µM (series often up to 38.3 µM), without a hit: top-dose activity change, negative = inhibition, usual class: inhibitors | 200,000 compounds, 0.28% hits; also: % is scaled to controls: 0 for no effect and ±100 for the full control effect; nearly all actives have a fitted effect of over 60% in size
#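 Kinase-Glo luciferase light output from ATP and luciferin was measured with 10 uM ATP, within the enzyme's linear range. Buffer: 50 mM imidazole pH 7.2, 50 mM KCl, 7 mM MgCl2, 0.01% Tween 20, 0.05% BSA; luminescence read after 8 min at ambient temperature.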
# * = called active by the depositor; ? = inconclusive; . = no result shown; ! = not confirmed by another sample; [ ] = another dose, or the depositor's remark. Most compounds without a hit are left out; they make up all but 7.3% or so of the library. Calls follow the shape of the dose curve; as a rule, active = well fitted curve in the direction sought with a large enough effect; inconclusive = small, poorly fitted or top-dose-only effect, or another doubt; inactive = no such curve, though single readings can be large; an effect the other way counts as inactive or inconclusive. Potency is read from the fitted curve at half-maximal effect.
SMILES,ELG1 genotox,NPC1 promoter act,Rab9 prom act,SMN2 splice up,FLuc counter,KinaseGlo FLuc
Cc1cccc(CC(C)NC(=O)c2cc(COc3ccc(F)cc3F)on2)n1 (stereo unspecified),3.4%[9.26 µM],16.4%,22.7%,.,?,.
O=C(NCCCO)c1cc2c(cn1)[nH]c1ccccc12,13.5%,28.4%,?,.,16.9µM*,.
COc1ccc(CNC(=O)Nc2cccc(C)c2)cc1,?,3.16µM*,3.98µM*,20.0%,?,-3.7%
O=C(CN1CCCCC1)Nc1scc2c1c(=O)oc1ccccc12,14.7%,?,2.82µM*,.,-9.5%,.
CCc1nnc(NC(=O)c2cccc(C(=O)Nc3nnc(CC)s3)n2)s1,-8.0%,-32.1%,-41.9%,-94.7%,19µM*,2.1%
O=c1cc2[nH]c3ccccc3c(=O)n2nc1-c1ccccc1,13µM*,?,?,22.1%,19µM*,-2.7%
COc1ccc(-c2cc(C(=O)N(C)CCc3ccc(OC)c(OC)c3)c3ccccc3n2)cc1,-8.1%,-2.6%,16.0%,.,0.1%,.
O=C(c1cccc(-c2nnc(-c3ccccc3)o2)c1)N1CCCCCC1,?,?,?,?,16.9µM*,-2.8%
Cc1ccc(Nc2nnc(SCC(=O)NCCN3C(=O)CSC3=O)s2)cc1,11.8%,2.2%,11.3%,?,8.49µM*,-19.2%
COc1ccc(C)cc1S(=O)(=O)n1nc(C)cc1C,0.2%,1.6%,-3.4%,-4.1%,1.0%,2.1%
COc1ccc(CN2CCc3cc(OC)c(OC)cc3C2)cc1O,-1.4%,-3.9%,-0.7%,.,0.6%,.
O=C(NCCc1ccccc1)c1cnc2ccccc2n1,?,3.55µM*,1.41µM*,.,8.49µM*,.
CCCC(C)NC(C)C(=O)NC1CCCC1 (stereo unspecified),2.8%,-3.3%,0.4%,.,0.5%,.
Cc1ccc2nc(Cl)c(/C=C/C(=O)c3ccco3)cc2c1,16.2%,?,3.55µM*,.,-22.8%,.
CCn1cc(CN2CCCC(C(=O)Nc3cccc(-n4cccn4)c3)C2)c(C)n1 (stereo unspecified),-4.2%,-1.3%,6.1%,.,-0.1%,.
Cc1ccccc1NC(=O)c1snc2c(=O)[nH]cnc12,2.2%,-1.2%,-4.9%,-4.7%,3.4%,-2.1%
Cc1c(C(=O)Nc2ccccc2F)sc2nc3n(c(=O)c12)CCC3,?,2.82µM*,2.51µM*,.,19µM*!,.
COc1ccc(SCC(=O)c2cc(C)c(OC(=S)N(C)C)c(C)c2)cc1,14.8%,26.9%,?,-11.9%,16.9µM*,0.3%
COc1ccc(C(=O)Nc2cc(C(C)=O)c(/C=C/N(C)C)oc2=O)cc1,-0.3%,-2.9%,4.3%,-5.1%,?,-7.4%
COc1ccc(/C=C/C(=O)c2ccccc2O)cc1,16.4µM*,18.8%,24.1%,.,0.269µM*,?
CCOc1ccccc1CNC(=O)c1cccc(NC(=O)c2nsc3ccccc23)c1,.,.,.,.,6.01µM*,.
CCCC(=O)Nc1sc(C(=O)Nc2cccc(N)c2)c(C)c1C(=O)OC,?,3.16µM*,0.891µM*,.,13.5µM*,2.2%
O=C(O)C1=NN(c2ccccc2)C(=O)CC1,-4.9%,-3.1%,-1.4%,.,0.3%,.
CC(=O)Nc1ccc(C(=O)COC(=O)C2CCCCC2)c(F)c1,5.8%,1.7%,2.1%,.,0.675µM*,.
Clc1ccccc1OCc1nc(-c2ccncc2)no1,?,2.82µM*,2µM*,12.6µM*,10.7µM*,1.9%
SMILES,ELG1 genotox,NPC1 promoter act,Rab9 prom act,SMN2 splice up,FLuc counter,KinaseGlo FLuc
CCN1CCN(c2nc3c(S(=O)(=O)c4ccc(C)cc4)nnn3c3ccsc23)CC1,.,.,.,.,-5.0%,.
O=C(NC(=O)N1CCN(c2ccccc2)CC1)c1ccc(Cl)cc1,?,0.9%,20.4%,12.6µM*,26.9µM*,2.4%
COc1cccc(-c2noc(-c3cccnc3)n2)c1,?,3.55µM*,2.51µM*,20µM*,5.36µM*,-9.9%
O=C(Nc1ccc(Cl)cc1Cl)c1ccc2c(=O)n3c(nc2c1)CCC3,?,1.78µM*,1.41µM*,.,10.7µM*,.
COCCNC(=O)c1ccc(CSc2nc3ccccc3s2)cc1,14.3%,?,?,.,?,.
Cn1c(=O)c2c(ncn2CCC(=O)N/N=C/c2cccnc2)n(C)c1=O,-2.4%,-0.6%,3.2%,.,0.0%,.
Cc1ccc2nc(C)/c(=N\O)c(C)nc2c1,?,2.5%,-6.0%,3.7%,?,-5.6%
Cc1csc(NC(=O)c2ccc(Cl)cc2[N+](=O)[O-])n1,?,?,4.47µM*,11.2µM*,26.9µM*,-3.6%
Cc1c(NC(=O)c2ccc3c(c2)OCO3)cccc1-c1nc2ccccc2s1,3.8%,4.8%,2.6%,-10.7%,3.38µM*,-4.7%
Cc1cccc(NC(=O)c2onc3c2CCCC3)c1C,?,4.47µM*,2.82µM*,29.0%,7.57µM*,-12.1%
Cc1ccc(CN2CCSc3ccc(C(=O)Nc4ccc(Cl)cc4)cc32)cc1,.,.,.,11.2µM*,?,.
O=C(CCCn1c(=S)[nH]c2ccsc2c1=O)Nc1ccc2c(c1)OCO2,0.0%,-2.4%,3.5%,9.6%,?,-0.4%
COc1ccc(-n2cc(-c3ccccc3)nc2SC)cc1,?,?,?,20µM*,13.5µM*,-1.5%
O=C(c1ccco1)N1CCN(c2nc3c(F)cc(F)cc3s2)CC1,.,.,.,.,23.9µM*,.
CN(C)CCN(C(=O)c1ccco1)c1nc2c(F)cc(F)cc2s1,.,.,.,.,-7.6%,.
C=CCn1c(SCC(=O)Nc2cccc(C)c2)nnc1-c1cnccn1,9.7%,0.5%,4.1%,-4.3%,1.3%,-4.7%
Cc1ccc(SCC(=O)NCCSCc2ccccc2)cc1,-0.8%,-2.4%,-0.2%,3.9%,-11.2%,-1.1%
COc1ccc(/C=N/NC(=O)c2ccc(-c3ccccc3)cc2)cc1O,-3.3%,0.8%,-5.1%,-5.9%,?,1.0%
O=C(OCC(=O)N1CCCCCC1)c1ccc(F)cc1F,1.2%,15.4%,3.55µM*,.,13.5µM*,.
O=C(CN1C(=O)/C(=C/c2cccc(Cl)c2)SC1=S)NC1C=CS(=O)(=O)C1 (stereo unspecified),8.9%,-0.7%,-0.6%,.,2.69µM*,.
Cc1ccc(-c2nnc(N3CCC(C)CC3)c3ccccc23)cc1,-3.4%,0.7%,2.2%,-12.9%,?,-0.2%
Cc1ccc(CNC(=O)c2cnc3ccccc3n2)cc1,-7.8%,-4.4%,3.4%,.,-14.9%,.
CCN(CC)C(=O)c1sc2c(c1C)c(=O)n(CCc1ccccc1)c(=O)n2Cc1cc(C)ccc1C,.,.,.,.,0.5%,.
C/C(=N\NC(=O)c1n[nH]c2c1CCC2)c1ccco1,?,?,0.501µM*,.,2.69µM*,.
